Only some compounds are listed: those with a hit (about 9.9% of all), similar ones and a draw of the others.
KB-V1 cytotox = kills drug-selected multidrug resistant KB-V1 cells | KB-V1 MDR cells viability, CellTiter-Glo, 72 h | Potency, µM (top dose mostly 46.1 µM), hits mostly cytotoxic | actives 3.4% (n = 400,000); note: potency is the fitted concentration of half-maximal effect; % is set by controls: 0 for no effect and ±100 for the full control effect; nearly all actives have a fitted effect of over 60% in size
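In this primary screen, KB-V1 cells overexpressing P-gp are incubated with library compounds (lowest to highest concentration) for 72 h at 37 degrees C before a luminescent ATP viability read.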
IL-1B inflam inh = blocks inflammasome-driven IL-1 beta release; THP-1 LPS/ATP IL-1B secretion, AlphaLISA, 16 h; hits give low values; activity change, % at 57.5 µM; actives 4.7% (n = 360,000); in the data active = activity change below about -50%; inconclusive = mostly about -30% to -49%; note: % is set by controls: 0 for no effect and ±100 for the full control effect
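THP-1 cells pretreated 1 hr with compounds (up to 57.5 uM final), then stimulated with LPS (250 ng/mL final) plus ATP (1.25 mM final); secreted IL-1B measured by AlphaLISA after 16 hr, decreased signal indicating inhibition.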
KB-3-1 tox = KB-3-1 parental cell cytotoxicity | KB-3-1 viability, CellTiter-Glo ATP luminescence, 72 h | Potency, µM (series often up to 46.1 µM), hits mostly cytotoxic | actives 1.4% (n = 400,000); note: potency is the fitted concentration of half-maximal effect; % is set by controls: 0 for no effect and ±100 for the full control effect; nearly all actives have a fitted effect of over 60% in size
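Parental KB-3-1 adenocarcinoma cells in phenol-red-free DMEM with 10% FBS were pin-treated with compounds at several concentrations, incubated 72 h at 37 °C, and viability read by CellTiter-Glo luminescence; concentration-effect curves were fitted after normalization.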
SW480 rereplic = DNA re-replication induction in SW480 cells | SW480 DNA re-replication, Hoechst DNA content imaging, 48 h | Potency, µM (highest dose often 46.1 µM), for the others: at the top dose re-replication activation, most hits filed as activators | actives 1.8% (n = 340,000) | AID 624297; note: potency is the fitted concentration of half-maximal effect; % of control where 0% means no effect; nearly all actives have a fitted effect of over 55% in size
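First, 250 cells per well were seeded. Next, compound or vehicle (23 nL) was pinned in, plates sat 48 hr at 37 C. Finally Hoechst was added for 40 min before fluorescence scanning.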
MCF10A rerep = induces DNA re-replication in MCF 10a normal breast cells. actives 2.9% (n = 350,000). MCF 10A DNA re-replication, Hoechst nuclear intensity, 48 h. Potency, µM (titrated, usually from 46.1 µM), without a hit: at the top dose activity, positive = re-replication, most hits filed as activators; note: potency is the fitted concentration of half-maximal effect; % of control where 0% means no effect; nearly all actives have a fitted effect of over 50% in size
Active calls of the source: *; i = inactive; ? = inconclusive; . = no result given; ! = not confirmed by another sample. Unless noted, calls come from the whole dose curve; as a rule, active = well fitted curve in the direction sought with a large enough effect; inconclusive = small, poorly fitted or top-dose-only effect, or another doubt; inactive = no such curve, though single readings can be large; an effect the other way counts as inactive or inconclusive.

SMILES	KB-V1 cytotox	IL-1B inflam inh	KB-3-1 tox	SW480 rereplic	MCF10A rerep
COc1cc(/C=C2/C(=O)ON=C2c2ccccc2)ccc1O	?	-105*	i	?	?
COc1ccc(CC(=O)Nc2ccc(-c3cn4ccccc4n3)cc2)cc1	i	19	i	5%	25%
CCN1C(=O)[C@H]2[C@@H](c3ccc(OC)cc3)N[C@]3(CCCN(Cc4ccc(OC)cc4)C3=O)[C@H]2C1=O	i	16	i	.	.
CCCC(=O)N1CCCC1(C)C(=O)Nc1ccc2nc(C)ccc2c1 (stereo not given)	i	-1	i	.	.
CC1CCc2cc(F)ccc2N1C(=O)CCl (stereo not given)	?	-97*	?	?	?
O=C(Nc1cccc(C(F)(F)F)c1)c1sc(Cl)nc1C(F)(F)F	i	-103*	i	-5%	21µM*
Cc1cccc(C)c1NC(=O)c1csc(COCCO)n1	i	9	i	.	.
CN(C)c1nc(SCCOC(=O)Nc2ccccc2)nc(N(C)C)n1	15µM*	-1	i	-6%	1%
O=C1CC(c2ccsc2)c2ccc3ccccc3c2N1 (stereo not given)	i	21	?	5%	?
O=C(Oc1cccc(/C=N/Nc2nc(Nc3ccccc3)nc(N3CCOCC3)n2)c1)c1ccco1	15µM*	1	i	?	?
CC(=O)Nc1ccc(NC(=O)C(C)OC(=O)CCCc2c[nH]c3ccccc23)cc1 (stereo not given)	i	18	i	6.5µM*	-10%
CN(c1ccc(Br)cc1)S(=O)(=O)c1ccc2[nH]cc(C(=O)NCCN3CCOCC3)c(=O)c2c1	i	-8	i	12%	1%
Cc1onc(-c2c(Cl)cccc2Cl)c1NC(=O)N1CCSCC1	i	8	i	-8%	4%
Cc1cn(C(=O)c2ccccc2)c(=S)n1-c1ccc(Br)cc1	15µM*	-5	i	19%	?
O=Nc1c(O)n(Cc2ccc(Cl)cc2)c2ccccc12	i	-88*	i	13%	?
O=C(Nc1cccnc1Cl)c1cc([N+](=O)[O-])ccc1Cl	i	-63*	i	?	?
Cc1ccc(CCc2nnc(SCC(=O)Nc3cc(Cl)ccc3Cl)n2-c2ccccc2)o1	15µM*	-10	i	11%	?
Cc1ccc(NC(=O)C(=O)NCC(c2cccnc2)N2CCN(Cc3ccccc3)CC2)cc1C (stereo not given)	i	.	i	.	.
COc1ccc(C2=CC(=O)N(Nc3ccccc3)C2=O)cc1	i	-55*	i	4.1µM*	?
COc1ccc(N2C(=O)CSC2c2cccs2)cc1 (stereo not given)	?	11	i	18µM*	?
COc1ccc(NC(=O)Nc2cc(C)ccc2F)cc1OC	i	-51*	i	-3%	-2%
O=C(Nc1ccc(Cl)c(Cl)c1)Nc1nccs1	4.1µM*	-10	4.6µM*	2.3µM*	13µM*
O=C(c1ccco1)N(Cc1ccc([N+](=O)[O-])cc1)c1ccc(Br)cc1	?	-9	i	-1%	-5%
O=C(NCCc1ccccc1)c1coc(=O)c(Br)c1	?	-99*	?	10µM*	?
O=C(CSc1ccc(-c2cccc([N+](=O)[O-])c2)nn1)N1CCCCCC1	?	-54*	i	-4%	6%
SMILES	KB-V1 cytotox	IL-1B inflam inh	KB-3-1 tox	SW480 rereplic	MCF10A rerep
O=C(c1cccn1-c1nnc(N2CCCC2)s1)N1CCN(c2ccccc2)CC1	i	.	i	.	.
CCOC(=O)C1=C(C)NC(C)=C(C(=O)OCC)C1C(=O)OCC(=O)NC(C)c1ccccc1 (stereo not given)	?	?	?	7.3µM*	?
COc1cc2[nH]c(=S)n(CC3CCCO3)c(=O)c2cc1OC (stereo not given)	i	10	i	-8%	-11%
N=c1n(CCO)c2ccccc2n1CCOc1ccc(F)cc1	i	.	i	.	.
O=C(c1ccc2c3n(nc2c1)-c1ccccc1CO3)N1CCOCC1	?	-19	7.3µM*	-2%	16%
COC(=O)[C@H](CC(C)C)N(Cc1ccccc1)S(=O)(=O)N(Cc1ccc(OC)cc1)[C@@H](CC(C)C)C(=O)OC	18µM*!	20	?	-2%	11%
O=C(Nc1ccc(F)cc1)c1cc(S(=O)(=O)N2CCOCC2)cs1	i	2	i	?	0%
CCOC(=O)N1CCN(c2ncc3c(n2)CC(c2ccc(OC)c(OC)c2)CC3=O)CC1 (stereo not given)	4.1µM*	.	?	.	.
O=[N+]([O-])c1ccc(N2CCN(S(=O)(=O)c3ccccc3)CC2)cc1	4.6µM*	-1	?	-1%	?
Nc1cc2c3c(cccc3c1)C(=O)N(CCN1CCCC1)C2=O	23µM*	-99*	?	15µM*	?
O=C(O)Cc1sc(Nc2cccc3ccccc23)nc1-c1ccccc1	i	4	i	-7%	-2%
Cc1sc(NC(=O)c2ccco2)c(C(Nc2ccccn2)c2ccccc2)c1C (stereo not given)	i	-51*	i	11%	?
O=C(COc1cccnc1[N+](=O)[O-])Nc1ccccc1Sc1ccccc1	13µM*	0	i	-8%	13%
COc1ccc(S(=O)(=O)Nc2cccc(-c3ccc(N4CCC(C)CC4)nn3)c2)c(OC)c1	i	.	i	.	.
CCCN1CCN(CCCNC(=O)c2ccccc2NC(=O)C2=C(C)OCCS2)CC1	i	-12	i	?	17%
CC(=O)c1cccc(-c2csc3ncnc(Sc4nnnn4C)c23)c1	i	.	i	.	.
COc1ccc(-c2ccc(CCC(=O)O)n2CC(=O)Nc2cccc(Cl)c2C)cc1	i	.	i	.	.
Cc1ccc(-c2nnc3ccccc3c2C(=O)Nc2cccc(C(F)(F)F)c2)cc1	i	.	i	.	.
CCOC(=O)C(C)Oc1cccc2c(=O)n(CC(=O)NCc3ccccc3)ccc12 (stereo not given)	2.1µM*	-98*	1.2µM*	1.3µM*	0.58µM*
CCc1cc2c(CN3CCN(Cc4ccccc4)CC3)cc(=O)oc2cc1O	?	?	i	?	?
COc1ccc(/C=N\NC(=O)c2ccc(F)cc2)cc1COc1ccccc1C(N)=O	i	i	i	-6%	?
O=S(=O)(c1ccccc1)c1cnc(-c2cccnc2)nc1-c1ccccc1	8.2µM*	22	i	-7%	9%
